Experimental data taken from PubChem BioAssay (NCI).
About 79,000 compounds went through this panel and 15% of them were active in at least one assay; those are over-represented in the sample as a whole. A number with no mark means an inactive call. Activity calls are given as the source filed them. Cut-off read from the data, not from the text of the source: active = growth inhibition above about 70%; inactive = the rest.

What was measured:
[1] = NCI Yeast Anticancer Drug Screen. Data for the rad50 strain (AID 155);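 note: 0% = growth of vehicle-only cultures of the same strain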; details: S. cerevisiae rad50 strain growth inhibition, hits give high values
Method in brief: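 Inhibition values express reduced yeast growth in compound-treated cultures relative to vehicle-treated controls.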

[2] = NCI Yeast Anticancer Drug Screen. Data for the mec2-1 strain (AID 157); details: S. cerevisiae mec2-1 strain, hits give high values
Method in brief: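 Using mec2-1 yeast: add compound, measure growth, express inhibition versus vehicle-treated cultures.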

[3] = NCI Yeast Anticancer Drug Screen. Data for the sgs1 mgt1 strain (AID 161);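 note: 0% = growth of cultures given vehicle only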; details: S. cerevisiae sgs1 mgt1 strain, hits give high values
Method in brief: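 Yeast cells carrying a defined DNA-repair defect were exposed to test compounds. Growth inhibition was measured relative to vehicle-treated controls.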

[4] = NCI Yeast Anticancer Drug Screen. Data for the cln2 rad14 strain (AID 165);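 note: 0% = growth equal to vehicle treated cultures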; details: S. cerevisiae cln2 rad14 strain, hits give high values
Method in brief: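 Yeast strain cln2 rad14, bearing defects in cell cycle control and DNA repair, serves as the test system; values reflect growth inhibition compared with vehicle.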

[5] = NCI Yeast Anticancer Drug Screen. Data for the bub3 strain (AID 167); details: S. cerevisiae bub3 mutant strain, hits give high values
Method in brief: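 Steps: expose the mutant yeast strain to compound; grow alongside vehicle-treated cultures; measure growth; express inhibition against the vehicle cultures.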

[6] = NCI Yeast Anticancer Drug Screen. Data for the mlh1 rad18 strain (AID 175); details: S. cerevisiae mlh1 rad18 strain growth inhibition, hits give high values
Method in brief: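 Steps: expose repair-defective yeast to compound; measure growth; express inhibition against vehicle-treated controls.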

[7] = at 5.0 µM (retest, dose inferred, filed as 0.5)
[8] = at 50.0 µM (retest, dose inferred, filed as 5.0)

SMILES | growth inhibition [1, 7] | growth inhibition [1, 8] | growth inhibition ([1]; at 50.0 µM) | growth inhibition [2, 7] | growth inhibition [2, 8] | growth inhibition ([2]; at 50.0 µM) | growth inhibition [3, 7] | growth inhibition [3, 8] | growth inhibition ([3]; at 50.0 µM) | growth inhibition [4, 7] | growth inhibition [4, 8] | growth inhibition ([4]; at 50.0 µM) | growth inhibition [5, 7] | growth inhibition [5, 8] | growth inhibition ([5]; at 50.0 µM) | growth inhibition [6, 7] | growth inhibition [6, 8] | growth inhibition ([6]; at 50.0 µM)
CC(C)C1=CC(=O)C2=C(CCC3C(C)(C(=O)O)CCC[C@]23C)C1=O (stereo not given in full) | 7% | 99% (active) | 92.2% (active) | 28% | 99% (active) | 93% (active) | 20% | 99% (active) | 93.2% (active) | 15% | 99% (active) | 90.7% (active) | 54% | 98% (active) | 92.3% (active) | 21% | 99% (active) | 91.7% (active)
O=C1C2=C(C(=O)c3cnccc31)C1C=CC2CC1 (stereo not given) | 21% | 71% (active) | 49.1% | 17% | 69% | 31.2% | 25% | 78% (active) | 10.2% | 16% | 40% | 15.8% | 27% | 88% (active) | 59.9% | 40% | 94% (active) | 90.8% (active)
Cc1c(CNc2ccc(Cl)c(Cl)c2Cl)cnc2nc(N)nc(N)c12 | 40% | 86% (active) | 78.5% (active) | 27% | 53% | 44.5% | 19% | 52% | 64.5% | 34% | 60% | 43.4% | 28% | 46% | 51.5% | 30% | 56% | -36.1%
CC1OC(OC2C(Oc3c(-c4ccc(O)c(O)c4O)oc4cc(O)ccc4c3=O)OC(CO)C(O)C2O)C(O)C(O)C1O (stereo not given) | -4% | -8% | 22.9% | -5% | 0% | -5.3% | -5% | 1% | -7.95% | 7% | 0% | -8.85% | -1% | 0% | 3.25% | -5% | -6% | -10.7%
COc1ccc(C2SC(C)C(=O)N2c2nc(-c3nc(-c4ccc(Cl)cc4)cs3)cs2)cc1 (stereo not given) | 42% | 86% (active) | 45% | 17% | 99% (active) | 39.9% | 5% | 92% (active) | 69.3% | 4% | 99% (active) | 83.5% (active) | -17% | 99% (active) | 27.3% | 23% | 99% (active) | 77% (active)
CC(C)(C)C(=O)OC(N)/C=C/c1ccccc1 (stereo not given) | 21% | 24% | 1.75% | 15% | 16% | -10.2% | 13% | -36% | 78.8% (active) | 14% | -52% | 36.7% | 7% | -24% | 82.7% (active) | 23% | 24% | -19.9%
Cc1ccc(/C=N\NC(=S)N/N=C/c2ccc(C)cc2)cc1 | -6% | 98% (active) | 30.3% | 2% | 99% (active) | 40% | 2% | 99% (active) | 74.8% (active) | -43% | 98% (active) | 20% | -4% | 99% (active) | 94.5% (active) | 0% | 98% (active) | 59%
Sc1c(Br)cc(Br)cc1Br.[Ag] | 7% | 99% (active) | 31.6% | 6% | 100% (active) | 30.9% | 26% | 99% (active) | 72.4% (active) | 6% | 99% (active) | 14.6% | -1% | 100% (active) | 30.7% | 19% | 99% (active) | 59.5%
CC(C)S(=O)(=O)ON1C(=O)c2ccc(N(C)C)cc2C1=O | 14% | 35% | 91.7% (active) | 14% | 33% | 81.8% (active) | 16% | 34% | 61.3% | 24% | 42% | 95.4% (active) | 17% | 48% | 73.4% (active) | 16% | 40% | 97.5% (active)
c1ccc(B2OC(c3ccccc3)C(c3ccccc3)O2)cc1 (stereo not given) | -19% | -12% | 3.35% | -18% | -21% | -0.45% | -7% | -9% | 10.8% | 24% | 7% | 5.85% | -4% | -3% | 11.2% | -13% | 9% | 8.85%
